Assay outcomes deposited in PubChem by several laboratories.
Hits are enriched below; roughly 4.2% of the tested compounds scored in any of these assays.
Wnt bcat act: activators of Wnt/beta-catenin signaling; Wnt/beta-catenin reporter cell assay, activator, plate reader; activation, % at 9.35 µM; 300,000 compounds, 1.2% hits; AID 743398; in the data active = activation above about 30%, passing the limit was not always enough;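 also: 0% = neutral control wells and 100% = positive control wells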
esBAF inh: inhibitors of esBAF chromatin remodeling in mouse ES cells | Bmi1-luciferase knock-in reporter, 24 h; 100% = twice the neutral-well signal | reporter increase, % at 12.5 µM | 350,000 compounds, 2% hits | AID 602393; in the data active = activation above about 40%;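 also: 0% = median of the plate's neutral control wells and 100% = double that signal; a rise in the Bmi1 reporter signal indicates esBAF inhibition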
hcDAF12 agonist: activates DAF-12 receptor from parasite H. contortus | HEK293 hcDAF-12 lit1-tk-luc reporter, luminescence; 0% DMSO, 100% Δ7-dafachronic acid | activation, % at 6.8 µM | 370,000 compounds, 1.4% hits | AID 652067;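 active = activation above the mean of all tested compounds plus 3 SD, cut at about 5.5% in these data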;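 also: 100% = response to 3 µM Δ7-dafachronic acid high control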
hgDAF12 agonist: agonists of H. glycines DAF-12 nuclear receptor; HEK293 GAL4-hgDAF12 UAS-luciferase reporter, agonist luminescence; normalized to butyrate control; activation, % at 6.8 µM; 370,000 compounds, 1.8% hits; AID 687014;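 active = activation above a cutoff set at the mean of all screened compounds plus 3 SD, cut at about 10% in these data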;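 also: 0% = DMSO wells and 100% = sodium butyrate wells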
ssDAF12 agonist: activators of S. stercoralis DAF-12 nuclear receptor; 370,000 compounds, 1% hits; HEK293 ssDAF-12/GRIP1 lit1-tk-luc reporter, luminescence; % of 3 µM dafachronic acid response; activation, % at 6.8 µM; AID 652126;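 active = activation above the mean over all tested compounds plus 3 SD, cut at about 0.9% in these data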;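 also: 0% = DMSO-only wells and 100% = 3 µM delta7-dafachronic acid wells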
DAX1 StAR inh: inhibitors of DAX1 repression of SF-1 activated StAR promoter; AID 652010; 370,000 compounds, 1.1% hits; inhibition, % at 6.8 µM; HEK293T StAR-luciferase reporter, SF-1/DAX-1 repression relief;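 active = inhibition above the mean over all tested compounds plus 3 SD, cut at about 3.6% in these data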;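 also: 0% = DAX-1 cells with DMSO and 100% = cells lacking DAX-1 with DMSO; higher inhibition means more luminescence from relief of DAX-1 repression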
DAX1 inh confirm: NR0B1 (human) inhibition, confirmation; shares compounds with DAX1 StAR inh; HEK293T StAR-promoter luciferase reporter, SF-1/DAX-1 repression; inhibition, % at 6.8 µM; 2,400 compounds, 87% hits; AID 652134;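 active = inhibition above the average of every tested compound plus 3 SD, cut at about 3.8% in these data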;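 also: 0% = DAX-1 cells with DMSO and 100% = no DAX-1 control cells with DMSO; active compounds raise luminescence by relieving repression of the StAR reporter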
Target sequence (P51843 whole entry, looked up): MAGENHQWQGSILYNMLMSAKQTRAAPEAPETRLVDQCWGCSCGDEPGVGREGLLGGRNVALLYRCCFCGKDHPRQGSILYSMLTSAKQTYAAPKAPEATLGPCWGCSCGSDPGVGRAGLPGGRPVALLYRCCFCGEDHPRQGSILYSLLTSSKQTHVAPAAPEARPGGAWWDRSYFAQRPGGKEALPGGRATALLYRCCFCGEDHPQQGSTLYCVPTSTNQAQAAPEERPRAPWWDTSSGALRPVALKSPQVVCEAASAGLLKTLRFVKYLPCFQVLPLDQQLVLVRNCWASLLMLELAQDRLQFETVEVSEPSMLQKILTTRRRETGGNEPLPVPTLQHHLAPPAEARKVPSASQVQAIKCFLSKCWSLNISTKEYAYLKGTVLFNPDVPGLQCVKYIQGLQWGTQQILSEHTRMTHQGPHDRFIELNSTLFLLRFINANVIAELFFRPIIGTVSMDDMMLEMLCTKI
SF1 mutant ctr: counter-screen for DAX1 inhibitors: nonselective inhibitors with SF-1 AF2 mutant | shares compounds with DAX1 StAR inh | HEK293 StAR-luciferase, luminescence | inhibition, % at 6.8 µM | 2,400 compounds, 78% hits | AID 652136;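 active = inhibition above the mean of all tested compounds plus 3 SD, cut at about 3% in these data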;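 also: 0% = DAX-1 transfected cells with DMSO and 100% = cells without DAX-1 with DMSO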
LXR ag: activates human LXR-beta, counter-screen for hcDAF-12 agonists; shares compounds with hcDAF12 agonist; HEK293 Gal4-LXR tk-luc reporter, luminescence, 24 h; normalized: DMSO 0%, positive control 100%; activation, % at 6.8 µM; 3,400 tested, under 10 active; AID 743027;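 active = mean percent activation of the reporter above a cutoff set as the average over tested compounds plus their standard deviation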
hcDAF12 ag: hcDAF-12 agonism, confirmation assay; shares compounds with hcDAF12 agonist; HEK293 hcDAF-12 lit1-tk-luc reporter, luminescence; % of Δ7-dafachronic acid response; activation, % at 6.8 µM; 3,400 compounds, 61% hits; AID 743032;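 active = mean activation across triplicate tests above the threshold derived from the earlier primary screen, cut at about 5.5% in these data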;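 also: 0% = DMSO only wells and 100% = 3 µM Δ7-dafachronic acid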
hgDAF12 ag: hgDAF-12 agonism, confirmation assay | HEK293 GAL4-hgDAF12 luciferase reporter, agonist mode; percent of butyrate response | activation, % at 6.8 µM | 3,300 compounds, 80% hits | shares compounds with hgDAF12 agonist;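 active = mean activation over triplicate wells above the hit cutoff derived from the earlier primary screen, cut at about 11% in these data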;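 also: 0% = DMSO low control and 100% = 2 mM sodium butyrate high control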
LXR ag 2: activates human LXR-beta, counter-screen for DAF-12 agonists | shares compounds with hgDAF12 agonist | HEK293 Gal4-LXR luciferase reporter, 24 h | activation, % at 6.8 µM | 3,300 tested, under 10 active;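 active = mean activation of the triplicate above a set limit carried over from the primary screen, none filed active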
* hit, by the source's call.

Screening CN1CCN(C(=O)C[C@@H]2CC[C@@H]3[C@H](COc4ccc(NC(=O)C5CCOCC5)cc4C(=O)N3C)O2)CC1 returned esBAF inh 0.
CCc1nnc(NC(=O)/C=C/c2ccco2)s1 was read as Wnt bcat act inconclusive, hcDAF12 agonist 1, hgDAF12 agonist 7, ssDAF12 agonist -1 and DAX1 StAR inh 1.
COc1cccc(OC)c1C(=O)Nc1cccc(-c2ccc(N3CCOCC3)nn2)c1 was read as Wnt bcat act 19, esBAF inh 4, hcDAF12 agonist 2, hgDAF12 agonist 14*, ssDAF12 agonist -1, DAX1 StAR inh 5.1*, DAX1 inh confirm 4.0*, SF1 mutant ctr 3.4*, hgDAF12 ag 10 and LXR ag 2 0.
`O=C(Nc1nccs1)c1ccc(S(=O)(=O)c2ccccc2)cc1` gave hcDAF12 agonist 0, hgDAF12 agonist -1, ssDAF12 agonist -1 and DAX1 StAR inh 1.
`O=C(C[C@H]1CC[C@H](NC(=O)c2cccc(F)c2)[C@@H](CO)O1)NCc1ccccc1` gave esBAF inh -4.
Screening O=C(CSC(=S)N1CCSCC1)c1ccccc1 returned Wnt bcat act 22, hcDAF12 agonist 4, hgDAF12 agonist 18*, ssDAF12 agonist 1, DAX1 StAR inh 5.0*, DAX1 inh confirm 12*, SF1 mutant ctr 6.9*, hgDAF12 ag 19* and LXR ag 2 1.
For COc1ccc(-c2nn(-c3ccccc3)cc2N)cc1 the results were Wnt bcat act 59*, hcDAF12 agonist 4, hgDAF12 agonist 16*, ssDAF12 agonist 0, DAX1 StAR inh 5.3*, DAX1 inh confirm 9.2*, SF1 mutant ctr 5.8*, hgDAF12 ag 16* and LXR ag 2 0.
For S=C(c1ccc(-c2ccc(Cl)cc2)o1)N1CCCCC1 the results were esBAF inh 29, hcDAF12 agonist 4, hgDAF12 agonist 15*, ssDAF12 agonist 0, DAX1 StAR inh 5.3*, DAX1 inh confirm 15*, SF1 mutant ctr 9.0*, hgDAF12 ag 20* and LXR ag 2 1.
For Clc1ccccc1N=C1NN=C(c2cccs2)CS1 the results were Wnt bcat act -1, esBAF inh 66*, hcDAF12 agonist 10*, hgDAF12 agonist 18*, ssDAF12 agonist 1.3*, DAX1 StAR inh 7.2*, DAX1 inh confirm 9.5*, SF1 mutant ctr 5.3*, LXR ag 1, hcDAF12 ag 9.3*, hgDAF12 ag 16* and LXR ag 2 1.
Screening Cc1ccsc1C(=O)NN=C1CCCCCC1 returned Wnt bcat act 17, esBAF inh 17, hcDAF12 agonist 9.2*, hgDAF12 agonist 15*, ssDAF12 agonist 1.8*, DAX1 StAR inh 15*, DAX1 inh confirm 4.7*, SF1 mutant ctr 3.4*, LXR ag 0, hcDAF12 ag 1, hgDAF12 ag 13* and LXR ag 2 1.
Screening O=C(O)C[C@@H]1CC[C@@H](NC(=O)c2ccccc2F)[C@@H](CO)O1 returned esBAF inh -2.
Screening CCOC(=O)c1ccc(N/C=C/C(=O)c2ccco2)cc1 returned esBAF inh 17, hcDAF12 agonist 3, hgDAF12 agonist 15*, ssDAF12 agonist 0, DAX1 StAR inh 4.7*, DAX1 inh confirm 12*, SF1 mutant ctr 7.1*, hgDAF12 ag 17* and LXR ag 2 1.
For CCC(C)(C)NC(=S)Nc1ccc(-c2nc3ccc(C)cc3s2)cc1 the results were Wnt bcat act 6, hcDAF12 agonist 9.1*, hgDAF12 agonist 20*, ssDAF12 agonist 0.9*, DAX1 StAR inh 8.4*, DAX1 inh confirm 16*, SF1 mutant ctr 7.6*, LXR ag 1, hcDAF12 ag 5.7*, hgDAF12 ag 19* and LXR ag 2 1.
C[C@H](CO)N1C[C@H](C)[C@H](CN(C)S(=O)(=O)c2cn(C)cn2)Oc2ccc(NC(=O)Cc3cn(C)c4ccccc34)cc2C1=O was read as esBAF inh -5.
C[C@H](CO)N1C[C@H](C)[C@@H](CN(C)Cc2ccccc2)Oc2ncc(C3=CCCC3)cc2C1=O was read as esBAF inh -1.
Screening O=C(Nc1cccc(-c2ccc(N3CCCCC3)nn2)c1)c1ccco1 returned Wnt bcat act 0, esBAF inh 7, hcDAF12 agonist 5, hgDAF12 agonist 16*, ssDAF12 agonist 1.6*, DAX1 StAR inh 7.3*, DAX1 inh confirm 2, SF1 mutant ctr 3.0*, hgDAF12 ag 14* and LXR ag 2 1.
NC1=NC(=O)C(=Cc2ccccc2)S1 was read as Wnt bcat act -2, hcDAF12 agonist 0, hgDAF12 agonist 3, ssDAF12 agonist -1 and DAX1 StAR inh 0.
Screening Cc1cc(/C=C\c2ccccc2)nc2ccccc12 returned Wnt bcat act 10, hcDAF12 agonist 10*, hgDAF12 agonist 15*, ssDAF12 agonist 1, DAX1 StAR inh 6.0*, DAX1 inh confirm 6.4*, SF1 mutant ctr 4.1*, LXR ag 1, hcDAF12 ag 8.6*, hgDAF12 ag 17* and LXR ag 2 0.
